The record followed here is PubChem BioAssay.

Assay [1] relates to Human papillomavirus type 1a protein E7 (residues 44-93). Nature of the assay: HPV1a E7 fragment binders on microarrays, primary screen, biochemical, small-molecule microarray, residues 44-93, 635 nm fluorescence (AID 1108).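 Also: E7 fragment applied at 1 µg/mL in TBST for 1 h at 4 C; score combines spot fluorescence with its signal to noise ratio.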 The conditions noted are these: small-molecule microarray binding, fluorescence 635 nm; higher = more signal.
A short description of assay [2]: modulators of HCV replicon luciferase signal, primary screen, HCV replication inhibitor project, Huh7 cells, luciferase reporter (AID 1109).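 Also: huh7 hepatoma cells harbouring a luciferase neomycin HCV replicon reporter; luciferase luminescence as measure of HCV replicon replication; test concentration not given here.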 The settings on record: 48 h, higher = more signal. (In antiviral work, replicon cells carry a viral genome segment that copies itself.)
Assay [3] has as its target Left-right determination factor 2 (Homo sapiens) (UniProt O00292). Briefly: LEFTY2 binders on small-molecule microarrays, primary screen, biochemical, small-molecule microarray, 635 nm fluorescence scan (AID 1110). The conditions noted are these: LEFTY2 binding, higher = more signal.
Assay [4] deals with Calmodulin-1 (Homo sapiens) (UniProt P0DP23). Briefly: CALM1 binders on microarrays, EGTA buffer, profiling panel, biochemical, small-molecule microarray, Cy5-labelled CALM1 (AID 1111).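 Also: labelled calmodulin applied in Tris saline Tween buffer holding calcium plus EGTA and DTT.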 The settings on record: Cy5-CALM1 binding fluorescence, higher = more signal.
The target is the same in assay [5]. Briefly: calcium-bound CALM1 binders on microarrays, profiling panel, artefact control for SMM control-protein annotation, biochemical, small-molecule microarray, Cy5-labelled CALM1, plus calcium (AID 1112).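 Also: score merges spot fluorescence with signal to noise from triplicate slides.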 The settings on record: Cy5-CALM1 binding fluorescence, higher = more signal.
Assay [6] in a line: small-molecule microarray binders of probe aWnt5a, primary screen, biochemical, biotinylated probe, 635/667 nm fluorescence (AID 1113).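 Also: score merges 667 nm fluorescence intensity with signal-to-noise per printed feature.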 The settings on record: higher = more signal.
A short description of assay [7]: small-molecule microarray binders of probe aShh, primary screen, biochemical, biotinylated probe, 635/667 nm fluorescence (AID 1114).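 Also: probe is biotin-labelled aShh protein from a stem cell growth factor screen; measures binding of labelled protein to compounds printed on the slide; score merges feature fluorescence at 667 nm with signal-to-noise.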 The conditions noted are these: higher = more signal.
Assay [8] is described as follows: small-molecule microarray binders of probe aNog, primary screen, biochemical, biotinylated probe, 635/667 nm fluorescence (AID 1115).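 Also: probe is biotinylated aNog protein used at 0.15 µg/mL for 1 h at 4 C; z-score combines 667 nm fluorescence of each spot with its signal to noise.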 The settings on record: higher = more signal.
The target in assay [9] is Torsin-1A-interacting protein 1 (Homo sapiens) (UniProt Q5JTV8). Briefly: LAP1 binders from COS7 cell lysate, primary screen, small-molecule microarray, 635/667 nm fluorescence (AID 1116). The settings on record: COS7-hLAP1 lysate binding, 635 nm fluorescence, higher = more signal.
Assay [10] deals with Alpha-bungarotoxin (Bungarus multicinctus) (UniProt P60615). Nature of the assay: alpha-bungarotoxin binders on microarray, profiling panel, artefact control for SMM control protein annotation, biochemical, small-molecule microarray, Alexa647 label, 635/667 nm fluorescence (AID 1117). The conditions noted are these: alpha-BTX-A647 binding fluorescence, higher = more signal.
Alpha-bungarotoxin (Bungarus multicinctus), sequence (P60615 whole entry, looked up): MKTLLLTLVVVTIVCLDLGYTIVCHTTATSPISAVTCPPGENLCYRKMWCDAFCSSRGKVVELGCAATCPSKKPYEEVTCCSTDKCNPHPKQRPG

Left-right determination factor 2 (Homo sapiens), sequence (O00292 whole entry, looked up): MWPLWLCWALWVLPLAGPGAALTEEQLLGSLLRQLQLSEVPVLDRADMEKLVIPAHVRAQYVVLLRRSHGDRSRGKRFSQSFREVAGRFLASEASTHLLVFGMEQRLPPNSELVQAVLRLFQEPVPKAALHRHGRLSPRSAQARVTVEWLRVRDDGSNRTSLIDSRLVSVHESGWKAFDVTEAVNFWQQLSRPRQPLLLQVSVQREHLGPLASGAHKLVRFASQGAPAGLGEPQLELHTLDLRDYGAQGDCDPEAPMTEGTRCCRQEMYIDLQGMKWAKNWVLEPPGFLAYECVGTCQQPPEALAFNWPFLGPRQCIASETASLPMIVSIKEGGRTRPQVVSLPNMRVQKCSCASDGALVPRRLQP
Torsin-1A-interacting protein 1 (Homo sapiens), sequence (Q5JTV8 whole entry, looked up): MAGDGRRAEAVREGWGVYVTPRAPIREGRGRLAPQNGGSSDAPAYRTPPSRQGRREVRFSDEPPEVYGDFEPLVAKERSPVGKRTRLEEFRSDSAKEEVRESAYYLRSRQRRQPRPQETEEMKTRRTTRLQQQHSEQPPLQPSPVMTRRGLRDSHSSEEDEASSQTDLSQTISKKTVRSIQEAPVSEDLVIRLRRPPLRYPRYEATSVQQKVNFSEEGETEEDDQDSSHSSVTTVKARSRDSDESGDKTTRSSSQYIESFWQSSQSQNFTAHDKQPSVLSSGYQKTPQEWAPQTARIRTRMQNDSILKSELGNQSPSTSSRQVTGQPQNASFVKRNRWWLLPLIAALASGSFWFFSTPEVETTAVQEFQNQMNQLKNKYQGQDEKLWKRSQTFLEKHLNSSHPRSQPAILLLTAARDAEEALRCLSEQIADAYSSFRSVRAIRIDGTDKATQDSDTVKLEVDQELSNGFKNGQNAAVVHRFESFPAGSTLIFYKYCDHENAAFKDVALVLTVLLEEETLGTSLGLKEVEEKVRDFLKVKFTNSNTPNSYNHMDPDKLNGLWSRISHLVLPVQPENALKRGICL

As for `C[n+]1ccc(-c2ccc(CO)cc2)cc1`, the composite z-score in assay [1] was -1.04; in assay [3], 0.616; in assay [4], 0.468; in assay [5], 0.607; in [6], -0.117; in assay [7], -0.0709. For the same molecule, the composite z-score is -0.329 in assay [8], 0.724 in [9] and 3.86 in assay [10]. Moreover, in [2], the z-score is -0.0613.

As for `CCOC(=O)[C@H](CC(C)C)NC(=O)CCC1CC(OC(=O)NCc2cccc3ccccc23)CC2(CCCC(COC(=O)NCCOC)O2)O1` (stereo not given in full), the composite z-score in assay [1] was 1.34; in [3], 0.629; in assay [4], -0.24; in assay [5], -0.418; in assay [6], -0.116; in [7], -0.128. The composite z-score is -0.0653 in assay [8], 0.481 in assay [9] and 0.0702 in [10]. The molecule also displayed a z-score in assay [2] of 0.339.

Turning to `COc1cccc([C@H]2Oc3ccc(OC)cc3C(=NO[C@@H](C)c3cn([C@H](CO)Cc4ccccc4)nn3)[C@@H]2O)c1`, the composite z-score in assay [1] was -0.429; in assay [3] it was -0.36; in assay [4], 0.465; in assay [5] it was -0.0011; in assay [6] it was -0.0836; in assay [7], 0.0121. Also, the composite z-score was 0.0918 in [8], -0.0881 in assay [9] and -0.417 in assay [10]. This molecule also gave a z-score in assay [2] of -0.727.

On to `CCOC(=O)[C@H](CC(C)C)NC(=O)CCC1CC(OC(=O)NCc2cccc3ccccc23)CC2(CCCC(COC(=O)NCC3CCCCC3)O2)O1` (stereo not given in full), for which the composite z-score is 1.31 in assay [1]; 0.559 in [3]; 0.162 in assay [4]; -0.376 in [5]; -0.0792 in assay [6]; -0.2 in assay [7]. Also, the composite z-score in assay [8] was -0.256; in assay [9], 0.158; in [10], 0.742. The molecule also yielded a z-score in [2] of -1.93.

In the case of `CCOC(=O)[C@H](CC(C)C)NC(=O)CCC1CC(OC(=O)NCCc2ccc(F)cc2)CC2(CCCC(COC(=O)NCCc3ccc(Cl)cc3)O2)O1` (stereo not given in full), the composite z-score in assay [1] was 0.585; in [3] it was 0.839; in [4], -0.222; in assay [5], -0.0499; in assay [6], -0.0044; in assay [7], -0.156. For the same molecule, the results for the composite z-score in assay [8], in assay [9] and in [10] were -0.45, 0.456 and 1.02, respectively. In addition, in assay [2], the z-score was -1.19.

Regarding `COc1ccc(O[C@@H]2[C@H](O)CO[C@H]2C=Cc2ccccc2)cc1`, the composite z-score in assay [1] is -0.206; in assay [3], -0.547; in assay [4], -0.248; in assay [5] it was -0.246; in [6] it was -0.0685; in [7], -0.283. The composite z-score in assay [8] was 0.0308; in assay [9], -0.395; in assay [10], -0.527. Also, the z-score in assay [2] stood at 0.388.

`C[C@H]1CC[C@H]2C(=O)O[C@H](COc3ccc(C(C)(C)C)cc3)CN2[C@@H]1c1ccc(Br)cc1`: the composite z-score is 0.179 in assay [1]; -0.281 in [3]; 1 in [4]; 0.101 in [5]; -0.139 in assay [6]; -0.0548 in [7]. The composite z-score in [8] was 0.0051; in assay [9], 0.303; in assay [10], 1.15. The molecule also showed a z-score in assay [2] of -0.145.

`CCOC(=O)[C@H](Cc1ccccc1)NC(=O)OC1CC(CCC2CC(CC)=NO2)OC2(CCCC(COC(=O)NCCC(C)C)O2)C1` (stereo not given in full): the composite z-score was 0.836 in assay [1]; 0.0791 in assay [3]; 0.426 in assay [4]; 0.0002 in assay [5]; 0.0292 in assay [6]; -0.195 in assay [7]. For the same molecule, the composite z-score in assay [8] came to 0.152; in [9], 0.309; in assay [10] it was 0.426. In [2], this molecule showed a z-score of -1.39.

Turning to `CCOC(=O)NN=C1C[C@@H](O)[C@@H](O)[C@@H]2[C@@H]3C(=O)N(c4cccc(Oc5ccccc5)c4)C(=O)[C@@H]3CC[C@@H]12`, the composite z-score in [1] is -0.269; in assay [3], 0.144; in assay [4], -0.0069; in assay [5] it was -0.434; in assay [6], -0.0165; in [7], -0.32. For the same molecule, the composite z-score is -0.444 in [8], -0.127 in [9] and 1.32 in assay [10]. This molecule also yielded a z-score in assay [2] of -0.912.

With `O=C1[C@H]2[C@H]3[C@H](O)[C@H](O)CC(=NOCc4ccccc4)[C@@H]3CC[C@H]2C(=O)N1c1ccc(F)cc1F`, the composite z-score in assay [1] was -0.392; in assay [3], 0.303; in assay [4], -0.201; in assay [5], -0.57; in assay [6], -0.0519; in assay [7] it was 0.0278. For the same molecule, the composite z-score came to 0.0369 in assay [8], 0.0133 in assay [9] and 0.297 in [10]. The z-score in assay [2] stood at 0.606.

As for `CO[C@H]1COC(=O)CCC[C@@H](C)[C@H](OC)COC(=O)[C@@H]2CCCN2C(=O)CC=C[C@@H]1C`, the composite z-score in assay [1] was -1.68; in assay [3], 1.18; in [4] it was -0.984; in assay [5] it was -1.72; in assay [6] it was -0.236; in [7], -0.0533. Besides, the composite z-score in assay [8] was -0.0553; in assay [9] it was 1.09; in [10], 0.199. The molecule also returned a z-score in assay [2] of -2.06.

As for `COC(=O)[C@@H]1CC[C@H](C)[C@@H](c2ccc(C)cc2)N1C(=O)c1ccc(C=NO[C@H](C)c2cn([C@@H]3COC[C@H]3O)nn2)cc1`, the composite z-score is 1.33 in [1]; 0.635 in [3]; 0.0264 in [4]; -0.361 in assay [5]; -0.152 in assay [6]; 0.0141 in [7]. In addition, the composite z-score is -0.0065 in assay [8], 0.581 in assay [9] and -0.0105 in assay [10]. In [2], the z-score was -1.06.

Regarding `C[C@@H](c1ccccc1)N1C(=O)[C@H]2[C@H]3[C@H](O)[C@H](O)CC(=NO[C@@H]4O[C@H](CO)[C@@H](O)[C@H](O)[C@H]4O)[C@@H]3CC[C@H]2C1=O`, the composite z-score is 0.292 in assay [1]; 0.576 in [3]; -0.238 in [4]; -0.686 in assay [5]; -0.0403 in assay [6]; -0.19 in [7]. Besides, the composite z-score in assay [8] was determined as 0.0924; in [9], 0.526; in assay [10], 0.199. In assay [2], this molecule yielded a z-score of -0.278.

With `O=C1OCCC=C1C(O)CCc1ccccc1` (stereo not given), the composite z-score in [1] is -0.0602; in [3] it was 0.791; in assay [4] it was -0.818; in assay [5], -0.679; in assay [6], -0.0981; in assay [7], -0.13. In addition, the results for the composite z-score in assay [8], in [9] and in assay [10] were 0.0229, 0.128 and 0.642, respectively. The molecule also came in with a z-score in assay [2] of -0.364.

As to `COC(=O)[C@H]1O[C@@H](c2c(OC)c(OC)c(C)c(OC)c2OC)[C@H](C)[C@@H](O)[C@H]1C`, the composite z-score in [1] is 1.08; in [3], 0.685; in [4], -0.112; in assay [5] it was -0.421; in [6] it was -0.157; in assay [7] it was -0.0769. The results for the composite z-score in [8], in [9] and in assay [10] were 0.0947, 0.407 and 0.101, respectively. The molecule further had a z-score in [2] of 0.155.

For the molecule `CC=CC1=C(CO)C(=O)[C@@H]2O[C@@H]2C1=O`, the composite z-score in [1] was -1.52; in assay [3], 1.27; in [4], -1.58; in [5], -1.61; in [6] it was -0.145; in assay [7], -0.304. For the same molecule, the composite z-score was 0.0947 in assay [8], -0.822 in assay [9] and 0.177 in assay [10]. The molecule also registered a z-score in assay [2] of -2.28.

For the molecule `O=C1C=C[C@@H](O)[C@@H]2[C@@H]3C(=O)N(c4ccc(F)cc4F)C(=O)[C@@H]3CC[C@@H]12`, the composite z-score is 0.229 in assay [1]; 0.237 in [3]; 0.269 in [4]; -0.282 in [5]; -0.0405 in assay [6]; -0.153 in assay [7]. Further, the composite z-score was -0.252 in assay [8], 0.804 in [9] and 0.0764 in [10]. For the same molecule, the z-score in assay [2] is -0.578.
